Sampled rows, rich in hits. Any-hit rate of the full collection: about 4.7%.
PLK1 kinase inh = blocks human PLK1 kinase activity; P53350; recombinant PLK1 kinase, TR-FRET peptide phosphorylation; inhibition, % at 10 µM; 97,000 compounds, 0.53% hits; AID 619;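 active = inhibition of 50% or more in the single-concentration screen; inactive = inhibition below 50%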;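 also: 0% = DMSO max control and 100% = H-89 dihydrochloride min control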
Target sequence (P53350 whole entry, looked up): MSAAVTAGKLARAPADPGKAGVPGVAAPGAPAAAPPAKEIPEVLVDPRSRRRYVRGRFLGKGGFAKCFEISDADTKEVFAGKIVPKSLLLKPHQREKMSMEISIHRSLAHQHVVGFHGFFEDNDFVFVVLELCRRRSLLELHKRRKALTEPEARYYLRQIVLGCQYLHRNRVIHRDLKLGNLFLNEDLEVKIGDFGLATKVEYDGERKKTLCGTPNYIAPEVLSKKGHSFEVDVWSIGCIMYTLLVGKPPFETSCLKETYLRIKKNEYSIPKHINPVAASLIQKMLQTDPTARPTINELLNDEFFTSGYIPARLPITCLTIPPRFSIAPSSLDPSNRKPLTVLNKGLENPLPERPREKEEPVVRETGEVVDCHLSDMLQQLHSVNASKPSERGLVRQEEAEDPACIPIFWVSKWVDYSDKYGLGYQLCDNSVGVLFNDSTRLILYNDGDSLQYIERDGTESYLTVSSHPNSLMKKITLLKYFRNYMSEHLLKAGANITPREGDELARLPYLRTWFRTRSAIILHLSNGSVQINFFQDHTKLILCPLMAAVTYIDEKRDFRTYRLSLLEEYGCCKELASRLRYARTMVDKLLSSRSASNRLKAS
hDAT+cocaine = human DAT dopamine uptake with cocaine, either direction. Q01959. LLC-PK1 hDAT cells, [14C]-dopamine uptake with cocaine IC80; actives deviate in either direction. B-score at 10 µM. 110,000 compounds, 1.3% hits. AID 449768;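 active = Z score or B-score, a plate-position-corrected score, falls beyond the plate's 99.7% confidence bounds, in either direction; inactive = both scores lie inside the 99.7% bounds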;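 also: scored against the spread of the other compound wells on the same plate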
SDO1 yeast rescue = compounds rescuing growth of sdo1-depleted yeast, bone marrow failure model; S. cerevisiae sdo1-depleted JHY4D growth rescue, OD600 30 h; stronger effect = higher value; pdr5 snq2 efflux-pump mutant strain; z-score at 10 µM; 140,000 compounds, 0.21% hits; AID 817;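 active = z-score above 3 at both the 24 hr and the 30 hr optical density reads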;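 also: z-score against mean and SD of all compound wells on the same plate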
PLK1 PBD inh = blocks phosphopeptide binding to human Plk1 polo box domain; P53350; Plk1 PBD phosphopeptide binding, fluorescence polarization; inhibition, %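 (tested at about 20 µM)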; 97,000 compounds, 0.13% hits; AID 693; in the data active = inhibition above about 34%, passing the limit was not always enough
Pyk2 oligo antag = Pyk2 (human) oligomerization antagonism. z-score (the deposit names both 25 µM and 10 µM). 99,000 compounds, 0.83% hits. Q293 cells, Pyk2 FERM NanoBiT luminescence; stronger effect = lower value. AID 1347419;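 active = Z-score of -3 or lower, scaled per plate to the spread of control and sample wells; inactive = z-score above -3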;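 also: negative z-score means lost luminescence so less FERM oligomerization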
Cav32 inh = blocks human Cav3.2 T-type calcium channel. 100,000 compounds, 4% hits. O95180. Cav3.2-expressing cells, Fluo-4 calcium fluorescence FDSS; stronger effect = lower value. B-score at 10 µM. AID 449739;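 active = single-dose well whose peak fluorescence ratio is a statistical outlier from its plate by either plate-standardised score or position-corrected B-score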
SDO1 rescue DR = SDO1-depleted yeast growth rescue confirmation | S. cerevisiae JHY4D (SDO1-depleted) growth rescue, OD600, 30 h; stronger effect = higher value; efflux-deficient strain, SNQ2 and PDR5 mutated | shares compounds with SDO1 yeast rescue | OD recovery (no concentration beside the values) | 440 compounds, 44% hits;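 active = yeast growth recovered at 30 hours, either rising with dose fitted slope above 0.001 or with average optical density gain above 0.07, some results past the limit were not filed as active; inactive = growth falling with dose or no effect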;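 also: gain in OD600 from 0 h to 30 h averaged across all seven doses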
The depositor's hits bear a star; / = not tested or not shown.

SMILES	PLK1 kinase inh	hDAT+cocaine	SDO1 yeast rescue	PLK1 PBD inh	Pyk2 oligo antag	Cav32 inh	SDO1 rescue DR
CC(=O)N/C(=C\c1ccc(F)cc1)C(=O)OC(C)C	/	/	3.35*	/	/	/	0.098*
CN1CCN(Cc2nc3c(c(=O)n(C)c(=O)n3C)n2CCCc2ccccc2)CC1	-7.6	-0.219	11.3*	-6.2	1.98	0.744	0.129*
Cc1ccc(Cn2c(CN3CC(C)OC(C)C3)nc3c2c(=O)n(C)c(=O)n3C)cc1 (stereo not given)	-14.5	0.93	8.78*	-4.8	/	1.73	0.0574*
CN1CCc2nc3ccc(Cl)cc3c(-c3ccccc3Cl)c2C1	/	/	-0.88	/	/	/	/
Cn1c(=O)c2c(nc(N3CCCC3)n2CC(O)CO)n(C)c1=O (stereo not given)	-3.8	-1.02	2.25	6.7	0.77	0.412	0.0968*
COc1nc(NCc2ccco2)nc(N2CCC(C)CC2)n1	-3.5	1.06	-1.59	0.8	-0.45	/	/
O=C(Nc1ccc(S(=O)(=O)N2CCCCCC2)cc1)c1ccco1	-6.2	0.177	1.44	-8.7	-1.54	-0.102	0.07
CCOc1cc(NC(=O)c2ccco2)c(OCC)cc1NC(=O)c1cc(OC)c(OC)c(OC)c1	-9.8	0.011	1.25	-12.9	0.35	0.935	0.0685
O=S(=O)(Nc1nc2ccccc2nc1Cl)c1ccccc1	/	/	1.1	/	/	/	/
c1ccc(Cn2c(NCc3ccco3)nc3ccccc32)cc1	-7.5	-0.356	-0.04	-19.6	0.08	-1.89	/
Cc1ccc(C)c(OCCCC(=O)Nc2nccs2)c1	6.8	-1.16	9.99*	0.5	1.09	-4.62*	0.087*
COc1cc(NC(=S)NCCCN2CCOCC2)cc(OC)c1	/	/	1.6	/	/	/	/
COc1cccc(CNC(=O)C2CCCN(S(=O)(=O)c3cccc4nonc34)C2)c1 (stereo not given)	-5.3	-0.595	2.78	5.5	0.73	0.563	0.0864*
CCN(CC)S(=O)(=O)c1ccc(C(=O)Nc2cc3oc4ccccc4c3cc2OC)cc1	/	/	1.19	/	/	/	0.0201
CCOc1ccc(-c2nc(CSCC(=O)NCCN3CCOCC3)c(C)o2)cc1	/	-1.37	2.39	/	-0.22	1.03	0.0425
CCS(=O)(=O)Nc1ccc(-c2nnc(SCC(=O)c3ccc(NC(C)=O)c(OC)c3)o2)cc1	-10.3	/	2.72	4.6	1.07	/	0.061
S=C(NCc1ccco1)N/N=C/c1ccc(Cl)cc1	/	/	8.39*	/	/	/	0.0788*
CC12CCC(C(=O)N(NC(=O)c3cccnc3)C1=O)C2(C)C (stereo not given)	/	/	6.25*	/	/	/	0.058
O=C(CSc1nc(Nc2ccccc2)nc(N2CCOCC2)n1)N1CCCC1	-6.4	0.645	4*	-7.0	-0.53	1.41	0.0995
CN(C)c1ccc(/C=[N+](\[O-])C2N(c3ccccc3)C(=S)SC2(C)C)cc1 (stereo not given)	/	/	7.89*	/	/	/	0.0341
Cc1cc(C)nc(SCC(=O)Nc2ncc(Cc3cccc(Cl)c3)s2)n1	/	/	1.25	/	-1	/	0.0906*
O=c1c2ccccc2cnn1Cc1n[nH]c(=S)n1-c1ccccc1Cl	/	/	1.97	/	/	/	/
CCCCOc1ccc(C(=O)N/N=C/c2ccc(OCCN3CCCCC3)c(OC)c2)cc1	/	/	8.97*	/	0.02	/	0.107*
CCOC(=O)[C@H]1NN=C(C(=O)OC)[C@@H]1c1ccccc1	/	/	0.9	/	/	/	/
Cc1ccc(SCCC(=O)Nc2ccccc2C(=O)N2CCOCC2)cc1	/	/	4.07*	/	/	/	0.0497
SMILES	PLK1 kinase inh	hDAT+cocaine	SDO1 yeast rescue	PLK1 PBD inh	Pyk2 oligo antag	Cav32 inh	SDO1 rescue DR
CCCN1CCC(NC(=S)Nc2ccc(C(=O)OCC)cc2)CC1	/	/	1.38	/	/	/	/
COc1ccccc1-c1cc(C(=O)NCCN2CCOCC2)no1	-6.0	0.0957	1.46	7.2	0.47	0.0194	0.0422
O=C(CSc1ncnc2c1oc1ccccc12)Nc1ccccc1F	-76.3	0.0874	0.18	1.5	/	-0.00827	0.0557
Cc1cc(C)c2c(N)c3cccc(C)c3nc2n1	/	/	0.78	/	/	/	/
CC(=O)Nc1ccc(SCC(=O)N(CCC#N)c2cc(C)cc(C)c2)cc1	-11.1	1.21	3.9*	-4.3	0.24	0.82	0.084*
O=C(/C(=C(\[O-])c1ccccc1)[n+]1ccc2ccccc2c1)c1ccccc1	/	/	7.91*	/	/	/	0.0395
CCCc1nc2ccccc2c(=O)n1N	6.8	1.62	3.65*	3.5	-0.05	0.0411	0.0581

Bioassay records (PubChem)
